This is a sample that favours compounds with a hit; in the whole collection about 5.5% have one here.
Six1-Eya2 inh: inhibitors of human Six1/Eya2 interaction; Q15475+O00167; AlphaScreen GST-Six1/His-Eya2 binding, biochemical; active compounds read low; activity change, % (test concentration not listed); hit rate 0.56% among 360,000; in the data active = activity change below about -65%; inconclusive = mostly about -30% to -63%; note: % is set by controls: 0 for no effect and ±100 for the full control effect
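AlphaScreen with GST-Six1 and His-Eya2 (5X mix: 250 nM and 500 nM), glutathione donor and nickel acceptor beads; buffer 50 mM Tris pH 8.0, 300 mM NaCl, 1 mM TCEP; 1 h at 37 C in the dark.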
Gal4-VP16 FLuc: Gal4-VP16 reporter inhibition counter-screen; Drosophila S2 Gal4-VP16 UAS-luciferase, luminescence, 20 h; Potency, µM (titrated, usually from 53.6 µM), for the others: at the top dose activity, negative = inhibition, hits mostly inhibitors; hit rate 3.5% among 310,000; AID 2546;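 note: Gal4-VP16 expression switched on by copper sulfate through the metallothionein promoter; potency is the fitted concentration of half-maximal effect; % is set by controls: 0 for no effect and ±100 for the full control effect; nearly all actives have a fitted effect of over 50% in size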
CtBP-E1A inh: inhibitors of CtBP/E1A interaction. AlphaScreen GST-E1A/His-CtBP binding, 1536-well; active compounds read low. activity change, % (test concentration not listed). hit rate 0.49% among 340,000. AID 651724; in the data active = activity change below about -65%; inconclusive = mostly about -30% to -63%; note: % is set by controls: 0 for no effect and ±100 for the full control effect
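Steps: dispense buffer (Tris pH 8.0, NaCl 300 mM, TCEP 1 mM, BSA, Tween 20); add 5X protein mix (GST-E1A, His-CtBP, 125 nM each); pin 23 nL compound; 2 h at 37 °C, dark; add 5X beads (50 ug/mL); 1 h; read.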
RORgamma inh: blocks mouse ROR gamma transcriptional activity; P51450; Drosophila S2 Gal4-RORgamma UAS-luciferase reporter, 20 h; Potency, µM (highest dose often 53.6 µM), without a hit: top-dose activity change, negative = inhibition, actives largely listed as inhibitors; hit rate 5.4% among 310,000; AID 2551; note: potency is the fitted concentration of half-maximal effect; % is set by controls: 0 for no effect and ±100 for the full control effect; nearly all actives have a fitted effect of over 60% in size
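Using a luciferase readout, inhibitors were identified by reduced reporter activity in Drosophila cells coexpressing a copper-inducible Gal4–ROR gamma fusion and UAS-driven Photinus luciferase, incubated 20 hr after 700 uM copper sulfate.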
CBFb-RUNX1 inh: blocks binding between human CBF-beta and RUNX1. 230,000 tested, under 10 active. Q01196+Q13951. AlphaScreen CBFb-His/RUNX1-biotin binding, biochemical. Potency, µM (doses to about 59.8 µM), for the others: at the highest dose activity, negative = inhibition, actives largely listed as inhibitors; note: % of control where 0% means no effect
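His-tagged CBF-beta and biotinylated RUNX1 (30 nM each) were premixed 20 min at room temperature, exposed to compound for 15 min, then given nickel-chelate and streptavidin AlphaScreen beads (50 ng each). After 90 min, AlphaScreen signal was read.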
MBNL1 CUG block: blocks human MBNL1 binding to CUG repeat RNA. Q9NR56. TR-FRET MBNL1-His/biotin-(CUG)12 binding, 665/545 ratio. Potency, µM (top dose mostly 57.5 µM), inactives show at the top dose activity change, negative = inhibition, usual class: inhibitors. hit rate 0.036% among 280,000; active = well fitted inhibition curve with a large enough effect in the signal ratio, with a control signal flat, not every such curve was filed as active; inconclusive = small, poorly fitted or top-dose-only effect, or effect the other way, or a change in a side signal; inactive = no such curve, though single readings can be large or run the other way; the % refers to the signal ratio; note: potency is the fitted concentration of half-maximal effect; % is set by controls: 0 for no effect and ±100 for the full control effect
Target sequence (Q9NR56 whole entry, looked up): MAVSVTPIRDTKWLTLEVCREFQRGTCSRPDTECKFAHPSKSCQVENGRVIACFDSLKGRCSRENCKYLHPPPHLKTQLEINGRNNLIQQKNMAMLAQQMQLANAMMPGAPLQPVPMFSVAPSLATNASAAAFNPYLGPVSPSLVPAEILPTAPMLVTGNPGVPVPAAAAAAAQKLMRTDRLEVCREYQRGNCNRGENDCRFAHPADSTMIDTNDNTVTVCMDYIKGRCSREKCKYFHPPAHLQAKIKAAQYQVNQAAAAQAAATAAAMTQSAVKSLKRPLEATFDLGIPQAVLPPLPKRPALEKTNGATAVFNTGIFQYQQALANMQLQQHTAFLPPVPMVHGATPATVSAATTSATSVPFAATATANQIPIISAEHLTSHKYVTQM
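Compounds (final 92 nM to 58 uM) are added to His-tagged MBNL1 and biotin-(CUG)12, then terbium anti-His antibody and streptavidin-XL665 (5 nM final). After 60 min at room temperature, the 665/545 nm ratio is read.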
* hit, by the source's call; ? = inconclusive; . = not tested or not shown; ! = not active in a repeat; [ ] = another dose, or the depositor's remark. Unless noted, calls come from the whole dose curve; as a rule, active = well fitted curve in the direction sought with a large enough effect; inconclusive = small, poorly fitted or top-dose-only effect, or another doubt; inactive = no such curve, though single readings can be large; an effect the other way counts as inactive or inconclusive.

SMILES	Six1-Eya2 inh	Gal4-VP16 FLuc	CtBP-E1A inh	RORgamma inh	CBFb-RUNX1 inh	MBNL1 CUG block
Cc1c(N=Nc2c(O)n(Cc3ccccc3)c(=O)[nH]c2=O)c(=O)n(-c2ccccc2)n1C	-89.3*	3.6%	-71.7*	-39.1%	.	?
CC(C)NS(=O)(=O)c1ccc(OCC(=O)N2CCN(Cc3ccccc3)CC2)c(Cl)c1	7.2	20µM*	6.0	?	0.5%	0.5%
O=C(N/N=C/C1C(=O)NC(=S)N(c2ccccc2)C1=O)c1cc(Br)c(O)c(Br)c1 (stereo not given)	-92.6*	-4.9%	-91.8*	-2.9%	?	29.0%
CCN1C[C@]2(C)CC[C@H](OC)[C@@]34[C@H]1C1(OCO[C@@]15C[C@H](OC)C1C[C@]3(O)C5[C@H]1OC)[C@@H](O)[C@H]24	.	-4.6%	.	7.1%	-2.1%	.
C/C=C1/C[C@@H](C)[C@](O)(CO)C(=O)OCC2=CCN3CC[C@@H](OC1=O)C23 (stereo not given in full)	.	5.8%	.	-0.1%	?	.
O=c1c2ccccc2[nH]c(=S)n1-c1cccnc1	-1.9	-6.4%	9.5	13.7%	4.7%	.
CN(C)c1ccc(N=O)cc1	.	5.62µM*	.	2.24µM*	2.7%[21.7 µM]	.
COc1cc(OC)cc(C(=O)NC(=S)N2C[C@H]3C[C@H](C2)c2cccc(=O)n2C3)c1	4.1	-7.4%	1.4	11.2µM*	.	-7.1%
Clc1ccccc1-c1cncnc1NCCc1cnc[nH]1	.	0.9%	.	-2.3%	.	.
O=C1CCN(C(=O)CCCn2c(=O)oc3ccccc32)CC1	6.8	-5.4%	6.3	7.7%	2.0%	6.9%
CC(=O)O[C@@H]1C[C@@]2(C)C(c3ccoc3)C[C@H]3O[C@]32[C@]2(C)C(=O)C(O)=C3C(C)(C)C(=O)C=C[C@]3(C)C12 (stereo not given in full)	.	12.6µM*	.	?	1.0%	.
CC(=O)O[C@@]12CO[C@@H]1C[C@H](OC1OCC(O)C(O)C1O)[C@@]1(C)C(=O)[C@H](O)C3=C(C)[C@@H](OC(=O)[C@H](O)[C@@H](NC(=O)c4ccccc4)c4ccccc4)C[C@@](O)([C@@H](OC(=O)c4ccccc4)C12)C3(C)C (stereo not given in full)	-9.7	-20.0%	0.2	8.8%	.	-3.6%
CCCN1CCC[C@@H]2Cc3n[nH]cc3C[C@H]21	.	.	.	.	14.1%	.
CC(=O)OC1C[C@@]2(C)C(c3ccoc3)C[C@H]3O[C@@]32[C@@]2(C)C(=O)C(O)=C3C(C)(C)C(=O)C=C[C@]3(C)C12 (stereo not given in full)	.	3.16µM*	.	3.16µM*	3.9%	.
C=C(C)[C@@H]1CC[C@]2(C(=O)O)CC[C@]3(C)C(CCC4[C@@]5(C)CC[C@H](O)C(C)(C)C5CC[C@]43C)C12 (stereo not given in full)	0.3	-5.6%	4.7	3.16µM*	.	-4.7%
Cc1cc(C)cc(OP(=O)(Oc2cc(C)cc(C)c2)Oc2cc(C)cc(C)c2)c1	.	4.2%	.	-4.4%	?	.
CCN(CC)C(=O)N[C@H]1C=C2c3cccc4[nH]cc(c34)C[C@@H]2N(C)C1	.	-5.8%[17 µM]	.	-6.4%[16.9 µM]	-14.7%[21.7 µM]	.
CN(C)c1ccc(P(=S)(N(C)C)N(C)C)cc1	-2.6	1.7%	1.7	?	-4.7%	-15.6%
CN(C)C(=O)Nc1cccc(C(F)(F)F)c1	.	2.5%	.	9.5%	5.9%[21.7 µM]	.
O=C(NC(=S)N1CC1)c1ccccc1	3.0	.	-18.7	.	.	.
Cc1ccc(N=Nc2cc(C)ccc2N)cc1	?	?	-80.4*	?	.	?
C(=NC1CCCCC1)=NC1CCCCC1	.	2.24µM*	.	?	11.3%[21.7 µM]	.
C/C=C(\C)C(=O)N[C@@H](c1ccccc1)[C@@H](O)C(=O)O[C@H]1C[C@@]2(O)[C@@H](OC(=O)c3ccccc3)C3[C@](C)(C(=O)[C@H](OC(C)=O)C(=C1C)C2(C)C)[C@H](O)C[C@H]1OC[C@@]31OC(C)=O (stereo not given in full)	-3.3	35.5µM*	-9.0	?	.	-4.1%
COP(=S)(OC)Oc1ccc([N+](=O)[O-])cc1	.	10µM*!	.	11.2µM*!	-4.6%[21.7 µM]	.
COc1cccc(-n2c(=S)[nH]c3ccccc3c2=O)c1	-19.4	?	-19.6	4.47µM*	9.8%	16.5%
SMILES	Six1-Eya2 inh	Gal4-VP16 FLuc	CtBP-E1A inh	RORgamma inh	CBFb-RUNX1 inh	MBNL1 CUG block
Cc1cc(N2C(=O)CC(N3CCC(n4c(=O)[nH]c5ccccc54)CC3)C2=O)no1 (stereo not given)	-5.7	-2.0%	3.0	3.16µM*	18.3%	-3.6%
O=C=NC1CCCCC1	.	-3.7%	.	4.8%	9.6%[21.7 µM]	.
COc1ccc(O)c2c(=O)c3c(OC)cc4c(c3oc12)C1C=COC1O4 (stereo not given)	-14.5	?	-8.3	0.708µM*	6.6%	-8.4%
C=CCOCC1CO1 (stereo not given)	.	-3.6%	.	18.2%	1.6%[21.7 µM]	.
O=C(N/N=C1/CN2CCC1CC2)c1cc2ccccc2cc1O	-0.9	12.6µM*	3.3	3.55µM*	-16.1%	3.3%
CCN1C[C@@]2(COC)CCC(OC)[C@]34C5C[C@]6(O)[C@@H](OC)C[C@](OC(C)=O)(C([C@H](OC)C23)[C@H]14)C5[C@H]6OC(=O)c1ccc(OC)cc1 (stereo not given in full)	.	-11.3%	.	-0.2%	15.6%	.
O=C(O)[C@@H]1CSC(c2cccnc2)N1 (stereo not given in full)	.	-0.2%	.	-13.6%	3.4%	.
S=C(Nc1ccccc1)Nc1cccc(Br)c1	2.7	7.6%[10 µM]	.	11.2µM*	-0.5%	-2.8%
COc1ccc(/C=C/c2cc(O)cc(O)c2)cc1	.	3.55µM*	.	1.41µM*	.	.

Screening results from PubChem BioAssay.
